# Pf apPOL block – Pf-apPOL inhibitors, biochemical, fluorescence | AID 1794808, 2022 | Plasmodium falciparum apicoplast DNA polymerase (apPOL) | 210,000 tested, 0.25% active | Recombinant Pf-apPOL, molecular beacon fluorescence, 1.5 h | inhibition, % at 10 µM
# mHTT CaM bind – mutant huntingtin-calmodulin interaction inhibitors – biochemical, AlphaScreen, primary screen. P42858. AlphaScreen His-mHTT/GST-CaM binding, luminescence. inhibition, % at 15 µM. 190,000 tested, 3.6% active. AID 1671202, 2021;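 further: 0% = both proteins with DMSO and 100% = one protein alone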
# * hit, by the source's call; · = no result given; + = active, no number; ! = a repeat was not active. Sampled rows, rich in hits. Any-hit rate of the full collection: about 3.6%. No stated cut-off is given here; in the data, active means inhibition above about 50%; inactive means the rest.
SMILES,Pf apPOL block,mHTT CaM bind
Cc1ccccc1NC(=O)c1c(C)sc2c(=O)n(C(C)C)cnc12,-3.2,-0.6
Cc1ccc(C(=O)N2CC(=O)Nc3ccc(F)cc3C2c2ccc(F)cc2)cc1C (stereo unspecified),-3.2,11.0
Cc1ccc(CNc2ccc3c(c2)OCO3)cc1,0.5,100.5*
Cc1ccc(-c2csc(=Nc3ccccc3)n2CCCO)cc1,-3.2,53.0*
O=c1cc(-c2ccccc2)oc2c1Cc1ccccc1-2,-1.1,47.0
Cc1cccc(N2C(=O)NC(=O)/C(=C\c3cn(CC(=O)N4CCCC4)c4ccccc34)C2=O)c1C,-5.8,5.0
CN1CCN(S(=O)(=O)c2ccc(Br)cc2)c2ccccc21,0.0,47.5
COCCN1C(=O)Cc2ccccc2C1C(=O)NCc1ccc(C)cc1 (stereo unspecified),-4.1,-3.3
O=C(Cn1cnc2scc(-c3ccccc3)c2c1=O)NCc1ccco1,-9.0,19.1
CC(O)(CNC(=O)COc1ccc(Cl)cc1Cl)c1ccc2c(c1)OCO2 (stereo unspecified),-9.1,-9.8
Fc1ccc(CN2CCc3nc(Nc4ccc5c(c4)OCCO5)ncc3C2)c(F)c1,-2.9,58.2*
Cc1cccc(N2CCN(C(=O)c3ccc(Cl)cc3)CC2)c1C,-8.6,-5.3
CCCNc1cc(N2CCC(CCC(=O)Nc3ccc4c(c3)OCO4)CC2)ncn1,3.4,60.1*
COc1ccc(C=C2Oc3c(ccc4c3CN(C(C)C)CO4)C2=O)c(OC)c1OC,-11.6,30.7
O=C(CN1C(=O)C2CCCN2C(=O)c2ccc(F)cc21)Nc1cccc(F)c1 (stereo unspecified),-7.1,5.1
COc1ccccc1NC(=O)Nc1cccc2cccnc12,-4.2,-3.8
Cc1nc2c(NC(=O)c3ccccn3)cccn2n1,-14.4,50.4*
CCN1C(=O)/C(=C\c2nc3ccccc3c(=O)n2CC)c2ccccc21,-8.5,100.0*
N#Cc1ccc(C(=O)N2CCCC(c3ccnc(Nc4ccccc4F)n3)C2)cc1 (stereo unspecified),-0.3,0.3
Oc1ccc(Cl)cc1C1=NNC(c2cccs2)C1 (stereo unspecified),-1.2,51.7*
O=C(c1cccc(F)c1)N1CCCC2(CC(c3ccncc3)=CO2)C1 (stereo unspecified),-2.1,-3.2
Cc1ccc(S(=O)(=O)N2CCc3c(nc4cc[nH]n4c3=O)C2)cc1C,3.1,-3.0
Cc1ccc(N2NC(=O)/C(=C\c3ccc(O)c([N+](=O)[O-])c3)C2=O)cc1Cl,6.2,33.0
COc1ccc(NC(=O)N2CCC(c3nc(C(=O)N4CCOCC4)c(C)o3)CC2)cc1,-4.5,-3.2
O=C1NC(=O)/C(=C/c2ccc(Cl)cc2Cl)S1,0.3,2.0
SMILES,Pf apPOL block,mHTT CaM bind
Cc1onc(-c2ccccc2Cl)c1C(=O)Nc1cccc2ccc(-n3ccnc3)nc12,5.7,42.7
CCOc1ccc(NC2=C(N3CCCCC3)C(=O)c3ccccc3C2=O)cc1,7.7,95.8*
CCc1ccc(C=C2Oc3cc(OC(=O)c4ccco4)ccc3C2=O)cc1,-6.3,-0.9
COc1cc2c(cc1OC)C(COc1ccc(F)cc1)N(C(=O)c1cccc(F)c1)CC2 (stereo unspecified),-1.4,76.0*
O=c1c2sccc2nc(SCc2cc(=O)n3ccccc3n2)n1CCc1ccccc1,-5.6,8.0
COc1ccc(-c2csc(/C(C#N)=C/c3ccc(OC)o3)n2)cc1,-0.8,69.0*
Cc1nc2sccn2c1-c1csc(Nc2ccc([N+](=O)[O-])cc2)n1,-1.1,10.0
Cc1nc(C(=O)NCCCN2CCC(C)CC2)c(C)n1C1CCN(S(C)(=O)=O)CC1,-5.7,7.2
O=[N+]([O-])c1ccc(NCc2ccccn2)c([N+](=O)[O-])c1,-4.0,-3.0
O=C1c2cccnc2C(=O)N1c1cccc(C(F)(F)F)c1,-4.7,13.0
O=C(Nc1ccc2nc(-c3ccco3)c(-c3ccco3)nc2c1)NC1CC1,-2.1,99.4*
Cc1oc2ccn(Cc3ccccc3F)c(=O)c2c1C(=O)N1CCCC(C)C1 (stereo unspecified),-1.2,11.1
O=c1c2cccc3c2c(nn1Cc1ccccc1Cl)-c1ccccc1-3,-2.7,-14.0
CCN1C(=O)NC(=O)/C(=C/c2cn(CCOc3ccc(F)cc3)c3ccccc23)C1=O,-4.0,13.0
NC(=O)Cn1nc2c3c(cccc3c1=O)-c1ccccc1-2,60.8*!,1.0
CCN1CCCc2cc(CCNC(=O)Nc3ccc(OC)c(OC)c3)ccc21,-1.9,86.1*
CCCSc1nc2c(cnn2-c2ccc(C)c(C)c2)c(=O)[nH]1,-5.3,-8.0
COC(=O)c1cnc2nc(C)ccc2c1Nc1cccc(Br)c1,-19.3,14.5
N#COc1ccc(Nc2ccc(OC#N)cc2)cc1,5.3,95.1*
Cc1ccc(C(=O)N2CCC(CCNS(=O)(=O)c3ccccc3)CC2)cc1,-3.2,36.6
CC(C)Sc1ccc(C(F)(F)F)cc1[N+](=O)[O-],-31.0,·
Cc1ccccc1CS(=O)(=O)CCC(=O)NC1CCCC1,8.4,2.0
COc1ccc(Oc2c(C)oc3cc(O)ccc3c2=O)cc1,0.7,0.6
CCOc1ccc2noc3c2c1C(=O)c1ccccc1-3,-4.5,11.0
Nc1nc2n(n1)C(c1cccs1)CC(c1ccc(Cl)cc1Cl)N2 (stereo unspecified),-13.4,78.5*
SMILES,Pf apPOL block,mHTT CaM bind
Oc1ccc(/C=N/Nc2nccnc2Cl)c(O)c1,·,+
Cc1ccc(S(=O)(=O)Nc2c(Cl)cc(Cl)c3cccnc23)cc1,1.0,-4.0
O=C(c1ccccc1)c1ccc(N2CCN(C(=O)c3ccccc3F)CC2)c(F)c1,3.6,-3.6
O=C1NC(=O)/C(=C/c2cc(Cl)cc(Cl)c2O)S1,-12.3,86.0*
Cc1ccc(C2=NNC(C)(C3(C)NN=C(c4ccc(C)cc4)S3)S2)cc1 (stereo unspecified),·,41.3
CCN(CC)c1ccc(/C=C2/N=C(c3ccc(F)cc3)OC2=O)cc1,-4.3,1.0
O=C1CCC(=O)N1c1ccc(NC2CCCc3ccccc32)c([N+](=O)[O-])c1 (stereo unspecified),-14.3,66.0*
O=C(Nc1ncccc1Cl)c1cccc(F)c1,-95.9,2.5
CCc1ccc(OCC(=O)NCCN2CCOCC2)cc1,-12.8,1.6
COc1ccccc1-n1nc(C(=O)N2CCC(C)CC2)c2ccccc2c1=O,0.4,-5.0
COc1ccccc1CC(=O)NCCc1ccccc1,-2.0,62.6*
CN(C(=O)c1cnc(Oc2ccc(Cl)cc2)cc1C(F)(F)F)c1ccc(Cl)c(Cl)c1,2.3,·
CC(C)CC1C(=O)N(Cc2cn(CCC3OCCO3)nn2)CCS(=O)(=O)N1Cc1ccc(-c2cccc(N(C)C)c2)cc1 (stereo unspecified),1.5,71.9*
O=C1CCC[C@H]2C[C@H](NCc3ccc(F)cc3)CC[C@]23CCCN13,-6.8,-5.5
Cc1cccc(CC(=O)N2CCc3c(c(C(=O)NCc4ccc(Cl)cc4)nn3C)C2)c1,-12.4,58.9*
Cc1ccc(-n2nc3c(c2NC(=O)C24CC5CC(CC(C5)C2)C4)CS(=O)(=O)C3)c(C)c1,-4.9,4.0
Fc1ccccc1CN1CCc2nc(N3CCOCC3)ncc2C1,0.1,5.8
O=C(N1CCN(c2ncccn2)CC1)C(F)(F)F,-8.8,-2.0
